Screen size: about 360,000 compounds; about 2,600 (0.72%) were called active. The full list was thinned out, with actives kept by preference. Values without a mark were called inactive.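 How the source made its calls: active means inhibition of the luminescence signal of 40% or more relative to plate controls, in a single-dose primary screen at 18.75 µM; inactive means the rest.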
test: HIF-2a reporter inhibitors, primary screen, luminescence, 786-0 RCC cells (AID 624352); details: 786-0 RCC cells HIF-2a reporter, luciferase luminescence, overnight; at 18.8 µM; hits give high values

Row | SMILES | inhibition
1 | CCCCCCCCCCCCn1ccc(=N)cc1 | 51.2% (active)
2 | CCC(C)(O)C(=O)OC1C(=O)OC2CC3C(C)=CC(=O)C(O)C3(C)C3C4(O)OCC23C1C(C)C4O (stereo not given) | 66.3% (active)
3 | CC(=CCOc1ccc2ccc(=O)oc2c1)C1=CC(=O)C(C)(C)O1 | 65.2% (active)
4 | CC(C)c1c(CN(C)C(C)Cc2ccccc2)n(C)n(-c2ccccc2)c1=O (stereo not given) | 17.5%
5 | CC1([N+](=O)[O-])COP(=O)(Nc2ccc(F)cc2)OC1 (stereo not given) | 17.4%
6 | COC(=O)CN(CCCl)P1(=O)OCCCN1CCCl (stereo not given) | 6.36%
7 | COc1ccc(CCn2c(O)c(C=NCCCn3ccnc3)c(=O)[nH]c2=O)cc1OC | 11.2%
8 | COC1C(O)C(C)OC(OC2CCC3(C=O)C(CCC4C3CCC3(C)C(C5=CC(=O)OC5)CCC43O)C2)C1O (stereo not given) | 82.4% (active)
9 | O=c1[nH]c(=O)n(-c2ccc(F)cc2)c(O)c1C=NCCN1CCCCC1 | 24.6%
10 | CN(C)CC1Oc2ccccc2OC1(O)c1ccccc1 (stereo not given) | 55.3% (active)
11 | O=P(OC1=CCCCC1)(c1ccccc1)c1ccccc1 | 12.4%
12 | O=c1c2ccccc2nc(CBr)n1-c1ccc(Cl)cc1 | -7.93%
13 | Cc1nn(-c2ccccc2)c(C)c1NC(=O)COC(=O)Cc1ccccc1 | 8.24%
14 | NC(=O)Nc1cccc(C(F)(F)F)c1 | 1.29%
15 | CC(=O)OC1C2(CC3N4C(=O)C5(CO)SSC4(CC31O)C(=O)N5C)OC(C)C(C)(C)C2=O (stereo not given) | 91.3% (active)
16 | CC[C@H]1CC2CN3CCc4c([nH]c5ccccc45)C(C(=O)OC)(C2)C13 (stereo not given in full) | 20.3%
17 | Cc1nc2nc(C)c(CCC(=O)N3CCC4(CC3)OCCO4)c(C)n2n1 | -0.723%
18 | CC(Cc1cccs1)NCc1ccc(Cl)cc1 (stereo not given) | -5.05%

Row | SMILES | inhibition
19 | CCOC(=O)[C@]12Cc3cc(OC)ccc3[C@H]1N(C(C)C)C(=O)c1ccccc12 | 24.5%
20 | COc1ccc(Br)cc1CNCCc1cccc(Cl)c1 | 7.99%
21 | CCOC(=O)[C@]12Cc3ccccc3[C@H]1N(C1CCCCC1)C(=O)c1cc(OC)ccc12 | 81.9% (active)
22 | COc1cc(OC)cc(C2(C#N)CCN(C)CC2)c1 | 13.2%
23 | COC(=O)C[C@H]1CC[C@H]2NC[C@@H](O)COC[C@@H]2O1 | 10.3%
24 | CC=C(C)C(=O)OC1CCN2CC=C(COC(=O)C(O)(C(C)OC)C(C)(C)O)C12 (stereo not given) | 3.51%
25 | Cc1cccc(-n2c(O)c(/C=N/N3CCOCC3)c(=O)[nH]c2=S)c1 | 19.1%
26 | Cc1ccc(P(=S)(c2ccc(C)o2)N2CCOCC2)o1 | -0.609%
27 | O=C1NC(=O)C(Cc2ccccc2)C(=O)N1 | 0.735%
28 | C[C@]12CC[C@H](O)CC1=C([N+](=O)[O-])CC1C2CC[C@@]2(C)C1CC[C@@H]2O (stereo not given in full) | -4.21%
29 | COC(=O)C1=C(c2cc3ccccc3s2)C[C@@H]2CC[C@H]1N2C(=O)NC(C)C | 6.19%
30 | c1ccc2sc(C3CCCNC3)nc2c1 (stereo not given) | -94.5%
31 | Cc1ccc(C(C)C)c(OCC(=O)N2CCN(CC(=O)N3CCOCC3)CC2)c1 | -3.94%
32 | Cc1nc2ccccn2c1P(=S)(N1CCCCC1)N1CCCCC1 | 18.1%
33 | C[C@]12CC[C@H](O)C[C@H]1CC[C@@H]1C2CC[C@]2(C)[C@@H](C3=CC(=O)OC3)[C@@H](O)C[C@]12O (stereo not given in full) | 33.4%
34 | CCOC(=O)C1CN(C)CCC1=O (stereo not given) | 12.2%
35 | CN1CCN(Cc2ccccc2C(F)(F)F)CC1 | 9.38%

From PubChem BioAssay AID624352 (Sanford-Burnham Center for Chemical Genomics, 2012)
